This is an account of results in PubChem BioAssay (NCATS).

For assay [1], the target named is Phosphoglycerate kinase, glycosomal (Trypanosoma brucei brucei) (UniProt P07378). The assay can be described thus: qHTS Validation Assay to Find Inhibitors of Phosphoglycerate Kinase (AID 504547). Also: potency is read from the fitted curve at half-maximal effect. The conditions noted are these: enzymatic PGK inhibition, coupled luminescence read-out; series mostly up to 57.5 µM. The procedure, abridged: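 Luminescence end-point (Kinase-Glo Plus, 10 min) after a 60 min room-temperature coupled reaction. GAPDH at 100nM final supplies 1,3-BPG to PGK. Buffer: 100mM TEA pH 7.6, 5mM MgCl2, 0.01% Tween-20. Wells lacking PGK served as controls.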
Sequence of Phosphoglycerate kinase, glycosomal (Trypanosoma brucei brucei) (P07378 whole entry, looked up): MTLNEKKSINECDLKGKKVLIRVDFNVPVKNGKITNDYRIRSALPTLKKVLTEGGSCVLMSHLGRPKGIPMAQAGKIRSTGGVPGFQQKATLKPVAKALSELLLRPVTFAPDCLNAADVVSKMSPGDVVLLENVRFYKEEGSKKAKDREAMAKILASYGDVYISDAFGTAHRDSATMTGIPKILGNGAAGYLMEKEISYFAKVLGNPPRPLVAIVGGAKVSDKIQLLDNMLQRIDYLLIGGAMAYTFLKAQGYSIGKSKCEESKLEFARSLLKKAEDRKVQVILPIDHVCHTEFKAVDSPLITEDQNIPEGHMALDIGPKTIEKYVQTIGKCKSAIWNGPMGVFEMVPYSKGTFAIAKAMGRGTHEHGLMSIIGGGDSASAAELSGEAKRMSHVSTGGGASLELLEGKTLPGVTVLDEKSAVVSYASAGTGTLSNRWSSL

Assay [2] has as its target phosphoglycerate mutase (Leishmania major) (UniProt Q4Q090). The assay can be described thus: qHTS Validation Assay to Find Inhibitors of Phosphoglycerate Mutase (AID 504548). Also: potency is read from the fitted curve at half-maximal effect. The conditions noted are these: biochemical enzyme activity; Potency: inhibition qHTS; series mostly up to 57.5 µM. The gist of the method:
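Lm PGAM at 1.25 nM final with substrate in 100 mM TEA pH 7.6, 5 mM MgCl2, 0.01% Tween-20; 45 min at room temperature. Kinase-GloPlus added, 10 min, end-point luminescence read.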

Assay [3] has as its target Ubiquitin carboxyl-terminal hydrolase 1 (Homo sapiens) (UniProt O94782). The assay can be described thus: Inhibitors of USP1/UAF1: Pilot qHTS (AID 504865). Also: nearly all actives have a fitted effect of over 35% in size. Also: potency is read from the fitted curve at half-maximal effect. The settings on record: purified USP1/UAF1, Ub-rhodamine cleavage fluorescence; series mostly up to 114 µM. The gist of the method:
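Kinetic fluorescence assay: 1nM USP1/UAF1, 15 min compound preincubation, then 150nM Ub-Rho; 480/540 nm.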
(In general: Quantitative high-throughput screening tests each substance at several concentrations.)

In assay [4] the target is Peptidyl-prolyl cis-trans isomerase NIMA-interacting 1 (Homo sapiens) (UniProt Q13526). Briefly: qHTS Validation Assay to Find Inhibitors of Pin1 (AID 504536; active = well fitted inhibition curve with a large enough effect in the polarisation, with a control signal flat, not every such curve was filed as active; the % refers to the polarisation; also: potency is read from the fitted curve at half-maximal effect). The settings on record: Pin1 fluorescence polarization peptide binding assay; series mostly up to 57.5 µM. The gist of the method:
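Fluorescence polarization competition: compounds (titration) displace HiFluor-488-labeled Pin1-1b peptide from Pin1 (0.3 uM final) in pH 7.5 HEPES buffer with DTT, 10 min at room temperature; %Activity normalized to no-enzyme wells, curves fitted.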

Assay [5] in a line: qHTS for Inhibitors of ATXN expression: Validation of Cytotoxic Assay (AID 588349). Also: potency is read from the fitted curve at half-maximal effect. The conditions noted are these: cytotoxicity counter-screen for ATXN expression inhibitors, cell viability; series mostly up to 57.1 µM. The gist of the method:
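Cytotoxicity counter-screen: ATP-based luminescent viability (CellTiter Glo) after 72 hr exposure of HEK293 cells to a compound titration at 37 degrees C.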

Assay [6] in a line: qHTS for Inhibitors of ATXN expression: Validation (AID 588378). Also: nearly all actives have a fitted effect of over 75% in size. Also: potency is read from the fitted curve at half-maximal effect. The settings on record: cell-based ATXN2 expression reporter assay, luminescence; series mostly up to 57.1 µM. The gist of the method: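 Validation of ATXN2 expression inhibitors uses a cell-based luciferase fusion reporter in HEK293 cells, with 24 h compound exposure and paired viability (fluorescence) and reporter (luminescence) end-point reads.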

Assay [7] concerns the target Bile acid receptor (Homo sapiens) (UniProt Q96RI1). Briefly: qHTS assay for small molecule antagonists of farnesoid X receptor signaling (AID 588526; calls by dose curve; also: % is scaled to controls: 0 for no effect and ±100 for the full control effect). The settings on record: HEK293T FXR-UAS-bla, beta-lactamase ratio, antagonist mode; series mostly up to 76.7 µM. The procedure, abridged:
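Beta-lactamase reporter antagonist mode: HEK293T FXR-UAS-bla cells, titrated compound, CDCA stimulation, 16 h 37 C, CCF4 dye 2 h RT. Data normalized to CDCA 50 uM and DMSO; Hill-fit IC50.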

Assay [8] in a line: qHTS assay for small molecule antagonists of peroxisome proliferator-activated receptor delta signaling (AID 588535; active = well fitted inhibition curve with a large enough effect in the signal ratio, with a control signal flat, not every such curve was filed as active; the % refers to the signal ratio;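 as to max response: cells co-treated with a PPAR-delta agonist as stimulator during compound exposure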). The settings on record: HEK293T PPARd-UAS-bla, beta-lactamase FRET ratio, 18 h; 460 nm channel. The procedure, abridged: (§1)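 Titrations were run on PPAR-delta-UAS-bla HEK293T cells in charcoal/dextran-stripped serum, incubated 18 h at 37 C. CCF4 fluorescence (460/530 nm) after 2 h RT; Hill equation yields IC50 and maximal response.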

The target of assay [9] is Peroxisome proliferator-activated receptor delta (Homo sapiens) (UniProt Q03181). The description is as above. The settings on record: HEK293T PPARd-UAS-bla, beta-lactamase FRET ratio, 18 h; series mostly up to 76.7 µM. The gist of the method:
as §1

For assay [10], the target named is Peroxisome proliferator-activated receptor gamma (Homo sapiens) (UniProt P37231). The assay can be described thus: qHTS assay for small molecule agonists of peroxisome proliferator-activated receptor gamma signaling (AID 588536; active = well fitted curve in the direction sought with a large enough effect in the signal ratio, with a control signal flat, not every such curve was filed as active; the % refers to the signal ratio;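 also: 0% = DMSO basal wells and 100% = rosiglitazone at 2 µM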). The conditions noted are these: HEK293 PPARg-UAS-bla, beta-lactamase ratio, 16 h, percent of rosiglitazone response, DMSO as zero; series mostly up to 76.7 µM. The procedure, abridged:
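Cells were plated and held 6–6.5 h at 37 C, then compounds were added as a titration series. After a further 16 h, CCF4 dye was loaded for 2 h at room temperature and emission at 460/530 nm recorded.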

Assay [11] has the same target. Briefly: qHTS assay for small molecule antagonists of peroxisome proliferator-activated receptor gamma signaling (AID 588537; active = well fitted inhibition curve with a large enough effect in the signal ratio, with a control signal flat, not every such curve was filed as active; the % refers to the signal ratio;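 also: reporter cells co-stimulated with 50 nM rosiglitazone agonist during compound treatment; % of control where 0% means no effect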). The conditions noted are these: HEK293 PPARg-UAS-bla, beta-lactamase ratio, antagonist mode; series mostly up to 76.8 µM. The procedure, abridged:
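Antagonist-mode β-lactamase reporter screen run as a titration series. HEK293 PPARγ-UAS-bla cells are stimulated with rosiglitazone (50 nM final) for 16 h, then CCF4 is read at 460/530 nm. Data are scaled between DMSO and rosiglitazone and fitted to the Hill equation.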

In assay [12] the target is Vitamin D3 receptor (Homo sapiens) (UniProt P11473). The assay can be described thus: qHTS assay for small molecule antagonists of vitamin D receptor signaling (AID 588541; calls by dose curve;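 also: receptor activated by calcitriol during compound treatment; % is scaled to controls: 0 for no effect and ±100 for the full control effect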). The settings on record: HEK293T VDR-UAS-bla, beta-lactamase ratio, antagonist mode; series mostly up to 76.7 µM. The procedure, abridged:
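Antagonist-mode beta-lactamase reporter assay: HEK293T VDR-UAS-bla cells were exposed to titrated compound alongside 1-alpha,25-dihydroxyvitamin D3 at 3 nM final for 16 h. Values were normalized to the 50 nM agonist control and DMSO basal, with IC50 and efficacy from Hill equation fits.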

The target is the same in assay [13]. Briefly: qHTS assay for small molecule agonists of vitamin D receptor signaling (AID 588543; calls by dose curve;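 also: 0% = DMSO basal and 100% = reference agonist control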). The settings on record: HEK293T VDR-UAS-bla, beta-lactamase ratio, 16 h; series mostly up to 76.8 µM. The procedure, abridged: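 qHTS in agonist mode: compound titrations stimulate a VDR-driven β-lactamase reporter in HEK293T cells over 16 h at 37 °C. Response normalized to 50 nM 1α,25-dihydroxyvitamin D3 = 100%, DMSO = 0%; Hill fitting gives EC50 and maximal response.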

A short description of assay [14]: qHTS assay for small molecule agonists of retinoid X receptor alpha signaling (AID 588544). The settings on record: HEK293T RXRa-UAS-bla, beta-lactamase reporter, 18 h; 530 nm emission.

Several values for one entry are separate records, joined by “and”; a condition that tells them apart may be missing. Equal entries are not always repeated. Results filed as inconclusive are left out. Activity calls are given as the source filed them. Unless noted, calls follow the shape of the dose curve; as a rule, active = well fitted curve in the direction sought with a large enough effect; inconclusive = small, poorly fitted or top-dose-only effect, or another doubt; inactive = no such curve, though single readings can be large; an effect the other way counts as inactive or inconclusive.

Sequence of phosphoglycerate mutase (Leishmania major) (Q4Q090 1-553): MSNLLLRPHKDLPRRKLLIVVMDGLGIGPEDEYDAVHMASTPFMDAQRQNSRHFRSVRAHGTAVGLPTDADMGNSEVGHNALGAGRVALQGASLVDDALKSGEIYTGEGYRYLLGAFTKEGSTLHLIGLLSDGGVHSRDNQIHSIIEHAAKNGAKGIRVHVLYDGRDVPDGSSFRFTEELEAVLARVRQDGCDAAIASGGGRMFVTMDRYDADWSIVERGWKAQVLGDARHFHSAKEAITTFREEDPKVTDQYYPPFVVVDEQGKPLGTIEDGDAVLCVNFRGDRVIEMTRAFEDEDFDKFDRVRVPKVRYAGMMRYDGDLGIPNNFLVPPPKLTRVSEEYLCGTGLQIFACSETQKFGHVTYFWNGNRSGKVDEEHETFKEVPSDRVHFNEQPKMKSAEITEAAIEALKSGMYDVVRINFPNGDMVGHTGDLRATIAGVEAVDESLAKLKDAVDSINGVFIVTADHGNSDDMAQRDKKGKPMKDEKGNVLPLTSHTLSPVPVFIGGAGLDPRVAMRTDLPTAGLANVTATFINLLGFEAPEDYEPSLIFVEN
Sequence of Peroxisome proliferator-activated receptor gamma (Homo sapiens) (P37231 whole entry, looked up): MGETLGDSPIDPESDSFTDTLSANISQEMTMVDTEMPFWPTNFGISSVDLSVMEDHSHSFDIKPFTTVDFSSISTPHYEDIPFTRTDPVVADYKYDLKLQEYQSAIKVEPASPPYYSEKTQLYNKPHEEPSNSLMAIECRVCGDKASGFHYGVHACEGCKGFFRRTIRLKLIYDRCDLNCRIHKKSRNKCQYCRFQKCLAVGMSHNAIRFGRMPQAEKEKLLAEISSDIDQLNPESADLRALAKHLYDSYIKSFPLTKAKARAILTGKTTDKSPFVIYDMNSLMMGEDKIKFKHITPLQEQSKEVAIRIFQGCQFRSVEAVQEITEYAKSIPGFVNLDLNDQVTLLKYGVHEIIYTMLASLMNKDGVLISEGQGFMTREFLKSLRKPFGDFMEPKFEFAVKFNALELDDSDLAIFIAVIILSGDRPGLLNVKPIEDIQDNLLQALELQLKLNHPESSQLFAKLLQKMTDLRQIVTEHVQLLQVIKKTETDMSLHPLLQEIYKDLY
Sequence of Ubiquitin carboxyl-terminal hydrolase 1 (Homo sapiens) (O94782 whole entry, looked up): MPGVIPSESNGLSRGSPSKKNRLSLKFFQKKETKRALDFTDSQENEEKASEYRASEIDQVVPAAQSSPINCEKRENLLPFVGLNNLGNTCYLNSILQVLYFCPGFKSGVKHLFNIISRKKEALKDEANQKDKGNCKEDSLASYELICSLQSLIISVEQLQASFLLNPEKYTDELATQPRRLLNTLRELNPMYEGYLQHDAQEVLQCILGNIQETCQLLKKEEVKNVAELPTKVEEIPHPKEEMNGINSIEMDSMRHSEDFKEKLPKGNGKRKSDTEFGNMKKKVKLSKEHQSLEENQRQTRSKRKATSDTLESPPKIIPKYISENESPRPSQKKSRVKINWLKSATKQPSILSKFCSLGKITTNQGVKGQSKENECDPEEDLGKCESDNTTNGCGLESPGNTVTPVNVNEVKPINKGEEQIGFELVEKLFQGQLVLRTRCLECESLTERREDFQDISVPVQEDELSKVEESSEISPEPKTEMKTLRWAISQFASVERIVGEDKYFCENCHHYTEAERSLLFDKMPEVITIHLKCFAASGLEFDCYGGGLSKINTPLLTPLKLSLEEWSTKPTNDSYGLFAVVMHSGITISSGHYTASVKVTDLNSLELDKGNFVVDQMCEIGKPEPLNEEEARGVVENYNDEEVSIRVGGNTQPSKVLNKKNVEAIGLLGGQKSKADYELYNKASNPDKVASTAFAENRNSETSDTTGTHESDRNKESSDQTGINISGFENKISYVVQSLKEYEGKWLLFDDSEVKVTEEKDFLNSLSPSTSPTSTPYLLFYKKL
Sequence of Peptidyl-prolyl cis-trans isomerase NIMA-interacting 1 (Homo sapiens) (Q13526 whole entry, looked up): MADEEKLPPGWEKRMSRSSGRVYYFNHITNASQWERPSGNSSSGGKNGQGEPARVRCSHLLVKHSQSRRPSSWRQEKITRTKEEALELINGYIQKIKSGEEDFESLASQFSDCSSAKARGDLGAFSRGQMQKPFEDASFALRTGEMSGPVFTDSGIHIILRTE
Sequence of Vitamin D3 receptor (Homo sapiens) (P11473 whole entry, looked up): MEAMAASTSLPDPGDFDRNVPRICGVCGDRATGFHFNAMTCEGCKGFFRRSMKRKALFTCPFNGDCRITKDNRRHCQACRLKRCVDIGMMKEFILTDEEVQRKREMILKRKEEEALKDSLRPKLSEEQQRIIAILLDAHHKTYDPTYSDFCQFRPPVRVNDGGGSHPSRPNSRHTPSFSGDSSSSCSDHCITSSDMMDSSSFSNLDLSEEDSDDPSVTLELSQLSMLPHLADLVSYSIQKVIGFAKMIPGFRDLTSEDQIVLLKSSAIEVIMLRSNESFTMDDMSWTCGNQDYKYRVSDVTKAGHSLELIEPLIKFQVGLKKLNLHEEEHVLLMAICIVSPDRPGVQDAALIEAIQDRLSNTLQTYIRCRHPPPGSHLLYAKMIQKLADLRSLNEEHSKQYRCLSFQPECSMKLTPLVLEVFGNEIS
Sequence of Peroxisome proliferator-activated receptor delta (Homo sapiens) (Q03181 whole entry, looked up): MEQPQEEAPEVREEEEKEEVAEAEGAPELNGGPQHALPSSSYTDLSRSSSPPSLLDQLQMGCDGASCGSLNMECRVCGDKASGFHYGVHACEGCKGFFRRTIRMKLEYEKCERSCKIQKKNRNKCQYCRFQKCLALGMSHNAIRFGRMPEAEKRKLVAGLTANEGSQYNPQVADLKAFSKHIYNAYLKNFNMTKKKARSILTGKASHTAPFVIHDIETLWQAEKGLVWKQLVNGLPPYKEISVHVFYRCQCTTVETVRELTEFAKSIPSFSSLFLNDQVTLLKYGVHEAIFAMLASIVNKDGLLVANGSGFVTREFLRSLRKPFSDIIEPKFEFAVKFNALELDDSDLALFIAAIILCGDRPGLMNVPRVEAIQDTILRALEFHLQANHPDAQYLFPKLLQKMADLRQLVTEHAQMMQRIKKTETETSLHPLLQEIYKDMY
Sequence of Bile acid receptor (Homo sapiens) (Q96RI1 whole entry, looked up): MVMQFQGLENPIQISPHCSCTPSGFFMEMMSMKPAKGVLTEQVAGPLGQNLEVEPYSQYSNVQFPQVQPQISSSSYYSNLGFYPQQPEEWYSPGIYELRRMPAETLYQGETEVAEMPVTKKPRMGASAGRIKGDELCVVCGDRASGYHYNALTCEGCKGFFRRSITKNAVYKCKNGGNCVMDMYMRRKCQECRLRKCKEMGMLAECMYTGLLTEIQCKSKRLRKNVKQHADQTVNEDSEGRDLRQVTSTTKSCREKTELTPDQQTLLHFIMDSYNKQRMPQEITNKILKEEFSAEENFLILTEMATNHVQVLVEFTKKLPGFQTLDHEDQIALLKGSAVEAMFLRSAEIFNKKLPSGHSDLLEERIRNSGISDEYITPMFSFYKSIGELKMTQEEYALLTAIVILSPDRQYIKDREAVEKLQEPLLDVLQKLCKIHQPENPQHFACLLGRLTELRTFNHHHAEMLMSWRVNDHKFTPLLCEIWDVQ

On to `Ic1ccc(N2CCN(Cc3c[nH]c4ncccc34)CC2)cc1`, for which the Potency result in assay [1] and in assay [2] was “inactive” in each case. Besides, the Potency in assay [3] is 50.1 µM (active).

Regarding `NS(=O)(=O)C#Cc1ccccc1`, the Potency result in assay [1], in assay [2] and in [3] was “inactive” throughout.

On to `Oc1cc2c(cc1O)CN(C(=S)NCCc1ccc(Cl)cc1)CCC2`, for which the Potency result in assay [4], in [1], in assay [2], in assay [5] and in assay [6] was “inactive” in each case.

As to `COc1ccccc1N1CCN(CCCCNS(=O)(=O)c2cccc3c(N(C)C)cccc23)CC1`, the Potency entry in assay [1], in assay [2] and in assay [3] was “inactive” each time.

Take `Cc1ccc(O)c(N=Nc2ccccc2)n1`: the Potency in [1] and in assay [2] was 10.7 µM (active) each time.

As to `CCCCCCCCCCCCCCCCCC(=O)OC(CC(=O)O)C[N+](C)(C)C` (centres undefined), the Potency result in assay [1] and in [2] was “inactive” each time.

`CC(C)NCC(O)COc1cccc2ccccc12` (centres undefined): the Potency entry in assay [4], in assay [3], in assay [9] and in assay [11] was “inactive” each time. In addition, the outcome in assay [7], in assay [10], in [12] and in assay [13] was inactive. In addition, the max response was -13.8% and 28.5% in assay [8]; 16.9% and 0.479% in assay [14].

For `N#C/C(=C\c1ccc(O)c(O)c1)C(=O)NCCCc1ccccc1`, the Potency result in assay [1] and in [2] was “inactive” each time.

Take `O=C1/C(=C/c2ccsc2)CC/C1=C\c1cccs1`: the Potency entry in assay [4], in [1], in assay [3], in assay [5] and in assay [6] was “inactive” throughout.

With `O=C(O)CNC(=O)C(CS)Cc1ccccc1` (centres undefined), the Potency result in [4], in assay [1], in [2] and in assay [5] was “inactive” in each case.

Turning to `O=C(/C=C/c1ccc(O)c(O)c1)OCCc1ccccc1`, the Potency entry in assay [1] and in assay [2] was “inactive” each time.

Take `CC(C)NC[C@@H](O)c1ccc(O)c(O)c1`: the Potency entry in assay [1], in [2] and in assay [3] was “inactive” each time.

Regarding `CCCCCCCC/C=C\CCCCCCCC(=O)NCCO`, the Potency entry in assay [4], in assay [1], in [2] and in [6] was “inactive” each time.

As for `C#C[C@]1(O)CC[C@H]2[C@@H]3CCC4=Cc5oncc5CC4(C)[C@H]3CCC21C` (some centres undefined), the Potency result in assay [4], in assay [1], in [2] and in assay [6] was “inactive” in each case.

In the case of `CCCCCCCCCCCCCCCCCC(=O)NCC(COP(=O)([O-])OCC[N+](C)(C)C)OCC` (centres undefined), the Potency entry in [1] and in assay [2] was “inactive” in each case.

In the case of `O=[N+]([O-])c1ccc2c(c1)S(=O)(=O)C=C2`, the Potency result in assay [1] and in assay [2] was “inactive” in each case.

`CCCCC/C=C\CC(O)/C=C/c1cccc(CC(O)CCCCO)n1` (centres undefined): the Potency entry in assay [4], in [1], in assay [2] and in [6] was “inactive” in each case.

For `O=C1NC(O)=NC1(c1ccccc1)c1ccccc1`, the Potency entry in assay [1], in assay [2] and in assay [3] was “inactive” each time.

Consider `COC1=C(OC)C(=O)c2ccccc2C1=O`, for which the Potency result in assay [1] and in assay [2] was “inactive” throughout. In addition, the Potency in [3] was 17.8 µM (active).

Turning to `CC(C)(C=O)Cc1cc(C(C)(C)C)c(O)c(C(C)(C)C)c1`, the Potency result in [1], in [2] and in assay [3] was “inactive” in each case.

Consider `CCCC1(C)C(C#N)(C#N)C1(C#N)C#N`, for which the Potency entry in [4] and in assay [1] was “inactive” throughout. In addition, the Potency in [3] is 10 µM (active).

In the case of `CCC1C(=O)OCC1Cc1cncn1C` (centres undefined), the Potency entry in assay [1] and in assay [2] was “inactive” in each case.

Turning to `COc1cccc(OC)c1OCCNCC1COc2ccccc2O1` (centres undefined), the Potency entry in assay [1], in assay [2], in assay [3] and in [5] was “inactive” throughout.

As to `O=C(Nc1cccc(C(=O)Nc2ccc(S(=O)(=O)O)c3cc(S(=O)(=O)O)cc(S(=O)(=O)O)c23)c1)Nc1cccc(C(=O)Nc2ccc(S(=O)(=O)O)c3cc(S(=O)(=O)O)cc(S(=O)(=O)O)c23)c1`, the Potency in [4] was 6.75 µM (active); in assay [3], 28.2 µM (active) and 12.6 µM (active). For the same compound, in assay [2], the Potency result was “inactive”.

Consider `CC1(C)CCC=[N+]1[O-]`, for which the Potency entry in assay [1], in assay [2], in assay [3] and in [6] was “inactive” in each case.

For the compound `O=C1O/C(=C/Br)CCC1c1cccc2ccccc12` (centres undefined), the Potency entry in assay [1] and in assay [2] was “inactive” throughout. In addition, the values for the Potency in assay [5] and in [6] were 31.6 µM (active) and 25.1 µM (active), respectively.

With `O=C(O)[C@@H]1C[C@@H](C(=O)O)N1`, the Potency entry in [1], in [2], in [3], in assay [5] and in [6] was “inactive” in each case.

As for `C[N+](C)(C)CCOP(=O)(O)OP(=O)([O-])OC[C@H]1O[C@@H](n2ccc(N)nc2=O)[C@H](O)[C@@H]1O`, the Potency entry in assay [1], in assay [2], in [3], in [5] and in [6] was “inactive” each time.

Turning to `O=C(O)[C@@H]1C[C@H](C(=O)O)N1`, the Potency entry in assay [1], in assay [2], in assay [3], in assay [5] and in [6] was “inactive” each time.

With `O=C(c1cc(O)c(O)c([N+](=O)[O-])c1)c1ccccc1F`, the Potency entry in [2], in [3] and in assay [5] was “inactive” in each case.

For `COC(=O)c1c(C)[nH]c(C)c1C(=O)c1ccccc1Cc1ccccc1`, the Potency entry in [1], in [2], in assay [5] and in assay [6] was “inactive” throughout.

As to `O=P(O)(O)C(Cl)(Cl)P(=O)(O)O`, the Potency entry in [1], in [2], in [5] and in assay [6] was “inactive” each time.

On to `O=C(O)/C=C/C(O)c1ccc(Cl)cc1` (centres undefined), for which the Potency result in [1], in assay [2], in [3] and in assay [6] was “inactive” each time.

Regarding `CSc1nc(N)c2ncn([C@@H]3O[C@H](COP(=O)(O)OP(=O)(O)OP(=O)(O)O)[C@@H](O)[C@H]3O)c2n1`, the Potency result in [1], in assay [2], in assay [3], in assay [5] and in assay [6] was “inactive” each time.

In the case of `Nc1ncnc2c1ncn2[C@@H]1O[C@H](COP(=O)(O)OP(=O)(O)OP(=O)(O)OP(=O)(O)OC[C@@H]2O[C@H](n3cnc4c(N)ncnc43)[C@@H](O)[C@H]2O)[C@@H](O)[C@H]1O`, the Potency entry in [1], in assay [2], in assay [3], in assay [5] and in [6] was “inactive” in each case.
